An excerpt weighted towards active compounds, which were near 2.1% of everything screened.
FUS suppressor = suppressors of FUS proteinopathy in yeast | S. cerevisiae FUS-expressing, growth rescue, OD600, 24 h | actives 0.24% (n = 390,000) | AID 1347120 | Potency, µM (series often up to 76.6 µM), most hits filed as activators;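 also: plate controls were DMSO vehicle for no effect and reference control for full effect; nearly all actives have a fitted effect of over 55% in size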
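Galactose (2%) drives FUS expression in yeast precultured in raffinose; seeding density OD 0.005. Test compounds incubated 24hr at 30C and 99% humidity before absorbance at 600 nm was measured.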
TDP-43 yeast inh = TDP-43 toxicity inhibition in yeast; actives 1.8% (n = 410,000); Potency, µM (top dose mostly 46.1 µM), for the others: at the top dose growth rescue (activation), usual class: activators; TDP-43 expressing yeast growth rescue, BacTiter-Glo, 24 h; also: % of control where 0% means no effect; nearly all actives have a fitted effect of over 50% in size
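Readout is BacTiter-Glo luminescence of cell growth, so inhibitors register as activators. TDP-43-expressing yeast at OD600=0.02 in galactose medium, after raffinose pregrowth to mid-log, were incubated with compound for 24 hr at 30 deg C.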
Abeta yeast res = restores growth of yeast expressing A-beta42 peptide; Potency, µM (titrated, usually from 46.1 µM), usual class: activators; yeast expressing A-beta42, growth rescue, OD600, 48 h; response scale: 0% DMSO, 100% iron-clioquinol control; actives 0.063% (n = 410,000); also: nearly all actives have a fitted effect of over 55% in size
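Yeast growth medium received pinned compounds, then yeast cells expressing toxic A-beta were added; plates incubated at 30 C for 48 hr. Growth read as absorbance at 600 nm, normalized to DMSO and equimolar FeCl3 plus clioquinol controls.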
aSyn yeast inh = rescues yeast growth from alpha-synuclein toxicity; actives 0.14% (n = 370,000); Yeast expressing alpha-synuclein, growth rescue, BacTiter-Glo, 24 h; Potency, µM (doses to about 46.1 µM), for inactives: top-dose growth rescue (activation), hits mostly activators; also: % of control where 0% means no effect; nearly all actives have a fitted effect of over 65% in size
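Screening used galactose-induced yeast with toxic alpha-synuclein levels, exposed to compound for 24 hr at 30 deg C. Cell growth, read with BacTiter-Glo luminescence, gave the measured signal.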
* = called active by the depositor; [ ] = another dose, or the depositor's remark. Calls follow the shape of the dose curve; as a rule, active = well fitted curve in the direction sought with a large enough effect; inconclusive = small, poorly fitted or top-dose-only effect, or another doubt; inactive = no such curve, though single readings can be large; an effect the other way counts as inactive or inconclusive. Potency is read from the fitted curve at half-maximal effect.

For CCc1ccc2[nH]c(=O)c(C3C(C#N)=C(N)Oc4c3ccc3cccnc43)cc2c1 (stereo not drawn) the results were FUS suppressor 25µM*, TDP-43 yeast inh 4%, Abeta yeast res inactive and aSyn yeast inh 8%.
CN(C)Cc1c(C(=O)N/N=C/CCc2ccccc2)nnn1-c1nonc1N was read as FUS suppressor inactive, TDP-43 yeast inh 10%, Abeta yeast res inactive and aSyn yeast inh -4%.
Screening CC(Cc1cccs1)NC(=S)Nc1ccc(Cl)c(Cl)c1 (stereo not drawn) returned FUS suppressor inactive, TDP-43 yeast inh -17%[0.397 µM], Abeta yeast res 11µM* and aSyn yeast inh 0%.
Screening Cn1c(SCC(=O)Nc2ccc(C(=O)O)cc2)nc2scc(-c3ccccc3Cl)c2c1=O returned FUS suppressor 35µM*, TDP-43 yeast inh -1% and Abeta yeast res inactive.
Screening CSc1ccc(C2=CC(=O)C[C@H](c3ccc(F)cc3)C2)cc1 returned FUS suppressor inactive, TDP-43 yeast inh 22µM*, Abeta yeast res inactive and aSyn yeast inh 6%.
For COc1ccc([C@H]2CC(=O)C=C(c3ccccc3OC)C2)cc1OC the results were FUS suppressor inactive, TDP-43 yeast inh 20µM*, Abeta yeast res inactive and aSyn yeast inh 9%.
For CC(C)COc1ccc(C(=O)NCC2OCCc3ccccc32)cc1 (stereo not drawn) the results were FUS suppressor inactive, TDP-43 yeast inh 26% and Abeta yeast res inactive.
For CCN(CC)c1ccc2c(C)cc(=O)oc2c1 the results were FUS suppressor inactive, TDP-43 yeast inh 12%, Abeta yeast res inactive and aSyn yeast inh 7%.
For CCCc1cc(=O)oc2cc(OCc3ccc(C(=O)O)cc3)ccc12 the results were FUS suppressor inactive, TDP-43 yeast inh 2.5µM*, Abeta yeast res inactive and aSyn yeast inh 3%.
`NNC(=O)c1ccc(COc2ccc3c(c2)CCC3)cc1` gave FUS suppressor inconclusive, TDP-43 yeast inh 18%, Abeta yeast res inactive and aSyn yeast inh -20%.
Fc1ccc(Nc2nc3ccccc3n3cnnc23)c(F)c1 was read as FUS suppressor inactive, TDP-43 yeast inh 8.9µM* and Abeta yeast res inactive.
For CCCCOc1ccc(C(=O)NCC2(c3ccccc3)CCOCC2)cc1 the results were FUS suppressor inconclusive, TDP-43 yeast inh 16µM*, Abeta yeast res inactive and aSyn yeast inh 2%.
Screening Cc1ccc(N2C(=O)CC(Sc3ccccc3C(=O)O)C2=O)cc1 (stereo not drawn) returned TDP-43 yeast inh inconclusive, Abeta yeast res inactive and aSyn yeast inh 14%.
O=C1c2[nH]nc(-c3ccccc3O)c2C(c2ccc(F)cc2)N1Cc1ccco1 (stereo not drawn) was read as FUS suppressor 45µM*, TDP-43 yeast inh 27%, Abeta yeast res inactive and aSyn yeast inh 5%.
Cc1cc(NC(=O)CN2C(=O)c3cccnc3Sc3ccccc32)ccc1Br was read as FUS suppressor inactive, TDP-43 yeast inh 9% and Abeta yeast res inactive.
`CC(=O)Nc1cccc(C(=O)OCc2ccc([N+](=O)[O-])cc2)c1` gave FUS suppressor inactive, TDP-43 yeast inh inconclusive, Abeta yeast res inactive and aSyn yeast inh -1%.
Screening CCOC(=O)C1CCN(C(=O)CCc2c(C)nc3cc(-c4ccccc4)nn3c2C)CC1 returned FUS suppressor inactive, TDP-43 yeast inh 18µM*, Abeta yeast res inactive and aSyn yeast inh 2%.
`C=CCOC/C=C/C#CCN(Cc1ccc(OC)cc1OC)C(=O)Nc1ccccc1` gave FUS suppressor inactive.
CCOC(=O)C1CCCN(C(=O)c2sc3nc(-c4ccc(OC)cc4)cn3c2C)C1 (stereo not drawn) was read as FUS suppressor inconclusive, TDP-43 yeast inh 11µM* and Abeta yeast res inactive.
For O=C(N/N=C/c1c(O)ccc2ccccc12)C(=O)N1CCCC1 the results were FUS suppressor inactive, TDP-43 yeast inh 2%, Abeta yeast res inconclusive and aSyn yeast inh 22µM*.
`COc1ccc(-c2onc(C)c2-c2ccc(C(=O)OC(C)C)o2)c(O)c1` gave FUS suppressor inactive, TDP-43 yeast inh 14µM*, Abeta yeast res inactive and aSyn yeast inh 12%.
Screening Cc1cc(/C=N/NC(N)=S)c(C)n1-c1ccc(Br)cc1 returned FUS suppressor inactive, TDP-43 yeast inh inconclusive, Abeta yeast res inactive and aSyn yeast inh -4%.
C=C(CC[C@]12OC(C(=O)O)C(O)(C(=O)O)C(C(=O)O)(O1)C(OC(=O)/C=C/[C@@H](C)C[C@@H](C)CC)C2O)[C@@H](OC(C)=O)[C@H](C)Cc1ccccc1 (stereo partly drawn) was read as aSyn yeast inh 2%.
`Cc1cc(C)c(NC(=O)c2sc3nc4c(cc3c2N)C(=O)CC(C)(C)C4)c(C)c1` gave FUS suppressor inconclusive, TDP-43 yeast inh 20µM*, Abeta yeast res inactive and aSyn yeast inh -2%.
C=CCN1C(=O)[C@H](CC(=O)NCCCOCCCC)[C@@]2(C(=O)OCC)CCCC=C12 was read as FUS suppressor inactive.
Screening O=C(NCC(c1ccccc1)c1ccccc1)[C@H](Cc1ccccc1)NC1(C(=O)NC2CCCCC2)CCOCC1 returned FUS suppressor inactive.
`CN(C)c1ccc(NC(=S)NCC2CCCO2)cc1` (stereo not drawn) gave FUS suppressor inactive, TDP-43 yeast inh 8%, Abeta yeast res inactive and aSyn yeast inh 0%.
For COc1ccc(OCc2ccc(C(=O)O)cc2)cc1 the results were FUS suppressor inactive, TDP-43 yeast inh 14µM*, Abeta yeast res inactive and aSyn yeast inh 6%.
Screening c1ccc(Sc2nc(N3CCCCC3)nc(N3CCCCC3)n2)nc1 returned FUS suppressor inactive, TDP-43 yeast inh 16µM*, Abeta yeast res inactive and aSyn yeast inh -1%.
`CC(C)(C)Cc1c(-c2ccco2)nc2ccc(Cl)cn12` gave FUS suppressor inactive, TDP-43 yeast inh 11µM*, Abeta yeast res inactive and aSyn yeast inh inconclusive.
For O=[N+]([O-])c1ccc2c(c1)-c1ccccc1C2O (stereo not drawn) the results were FUS suppressor inactive, TDP-43 yeast inh 11µM*, Abeta yeast res inactive and aSyn yeast inh 5%.
`Cc1ccc2c(c1)c(=O)c(C(=O)c1ccncc1)cn2CC(=O)Nc1ccc(C(C)C)cc1` gave FUS suppressor inactive, TDP-43 yeast inh 12% and Abeta yeast res inactive.
For COC(=O)C1CCN(C(=O)COC(=O)CNC(=O)c2ccc(Cl)cc2Cl)CC1 the results were FUS suppressor inactive, TDP-43 yeast inh -3%, Abeta yeast res inactive and aSyn yeast inh -9%.
Screening CCN(CC)S(=O)(=O)c1cccc(NC(=O)c2cc3ccccc3o2)c1 returned FUS suppressor inactive, TDP-43 yeast inh inconclusive, Abeta yeast res inactive and aSyn yeast inh 1%.
